Screening data (PubChem BioAssay)
In the library only some 10% were active in any assay of this set; here they are far more common.
JMJD2A Tudor inh: blocks the human JMJD2A Tudor domain; O75164; AlphaScreen JMJD2A-Tudor / H3K4me3 peptide binding; Potency, µM (highest dose often 114 µM), inactives show at the highest dose activity change, negative = inhibition, actives largely listed as inhibitors; 390,000 tested, 4.4% active; AID 504339; note: % is set by controls: 0 for no effect and ±100 for the full control effect; nearly all actives have a fitted effect of over 50% in size
L3MBTL1 block: L3MBTL1 (human) inhibition; AlphaScreen L3MBTL1–H3K9me1 peptide binding; AID 485360; Q9Y468; Potency, µM (titrated, usually from 57.1 µM), without a hit: at the highest dose activity, negative = inhibition, hits mostly inhibitors; 230,000 tested, 0.66% active; note: % is set by controls: 0 for no effect and ±100 for the full control effect; nearly all actives have a fitted effect of over 60% in size
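AlphaScreen assay: L3MBTL1 (50 nM final) was preincubated 30 min at room temperature with biotinylated H3(1-15)K9me1 peptide (75 nM final), then 30 min with library compounds; streptavidin donor and nickel chelate acceptor beads (10 ug/mL final) added, 30 min dark.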
G9a inh: G9a (human) methyltransferase inhibition | AID 504332 | G9a H3K9 monomethylation, AlphaScreen, 2 h | Potency, µM (highest dose often 102 µM), for the others: at the highest dose activity, negative = inhibition, actives largely listed as inhibitors | 350,000 tested, 8.8% active; note: % is set by controls: 0 for no effect and ±100 for the full control effect; nearly all actives have a fitted effect of over 75% in size
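G9a (20 nM) preincubated 15 min RT with compounds, then 500 nM biotinylated H3K9 peptide and 20 uM SAM added; 2 h RT reaction. Monomethyl-H3K9 product detected by AlphaScreen with anti-H3K9me1 antibody, streptavidin donor and anti-rabbit IgG acceptor beads.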
HP1b binding inh: inhibitors of HP1-beta chromodomain binding to methylated histone tails. P83916. AlphaScreen HP1-beta / biotin-H3K9me3 peptide binding. Potency, µM (series often up to 114 µM), without a hit: top-dose activity change, negative = inhibition, usual class: inhibitors. 390,000 tested, 0.56% active; note: nearly all actives have a fitted effect of over 70% in size
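Compound inhibition of the preformed complex between 50 nM HP1-beta and 50 nM biotinylated H3K9me3 peptide was read by AlphaScreen. Buffer was PBS pH 7.4 with 0.01% Tween-20. Incubations ran 30 min at room temperature, with 10 ug/mL donor/acceptor beads.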
BAZ2B inh: inhibitors of human BAZ2B bromodomain. Q9UIF8. AlphaScreen BAZ2B-H3K14Ac peptide displacement. Potency, µM (highest dose often 114 µM), for the others: at the highest dose activity change, negative = inhibition, most hits filed as inhibitors. 360,000 tested, 4.4% active. AID 504333; note: % is set by controls: 0 for no effect and ±100 for the full control effect; nearly all actives have a fitted effect of over 60% in size
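BAZ2B 50 nM plus b-H3(5-23)K14Ac 50 nM, PBS pH 7.4/0.01% Tween-20, 30 min RT; compound added (max 110 uM), 30 min RT; streptavidin donor/Ni-chelate acceptor beads 10 ug/mL final, 20 min dark; AlphaScreen read.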
GLS inhibitor: inhibitors of human glutaminase (GLS); Potency, µM (highest dose often 45.5 µM), for the others: top-dose activity change, negative = inhibition, actives largely listed as inhibitors; 410,000 tested, 0.21% active; AID 624170; GLS enzymatic activity, qHTS titration; note: % is set by controls: 0 for no effect and ±100 for the full control effect
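Assay buffer: 45 mM KH2PO4 pH 8.2, 0.02% Tween-20. hKGA acts on L-glutamine (1 mM solution added); product glutamate is reported by an oxidase/peroxidase Amplex Red coupling, with fluorescence taken at baseline and 30 min.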
* marks the source's active call; other numbers are inactive results; [ ] = another dose, or the depositor's remark. Calls come from the whole dose curve; as a rule, active = well fitted curve in the direction sought with a large enough effect; inconclusive = small, poorly fitted or top-dose-only effect, or another doubt; inactive = no such curve, though single readings can be large; an effect the other way counts as inactive or inconclusive. Potency is the fitted concentration of half-maximal effect.

What do the screens show for `COc1ccc(Cn2ncc3c4sc(C)cc4n(C)c3c2=O)cc1F`?
JMJD2A Tudor inh: -3%

How did CCN(CC)c1ccc(/C=N/N2C(=O)c3ccccc3C2=O)c(O)c1 do in these assays?
JMJD2A Tudor inh: -26%; L3MBTL1 block: 33%; G9a inh: inconclusive; HP1b binding inh: 9%; BAZ2B inh: 15%; GLS inhibitor: 9%

Results for O=C(CSCc1cccc(F)c1)NCc1ccccc1 ?
JMJD2A Tudor inh: -2%; G9a inh: 30%; HP1b binding inh: 20%; BAZ2B inh: -2%; GLS inhibitor: 3%

How did Fc1cccc(Cc2c(-c3ccccc3)nc3ccc(Br)cn23)c1 do in these assays?
GLS inhibitor: 12%

How did Cc1oc2c(c(=O)c1C)C(=O)CC(c1ccccc1)C2 (stereo not given) do in these assays?
JMJD2A Tudor inh: -9%; L3MBTL1 block: 10%; G9a inh: -29%[59 µM]; HP1b binding inh: 24%; BAZ2B inh: 3%; GLS inhibitor: 4%

What do the screens show for `Cc1ccc(CNC(=O)c2sc3nc4c(c(C(F)(F)F)c3c2N)CCC4)cc1`?
JMJD2A Tudor inh: 16%; L3MBTL1 block: 6%; G9a inh: -1%; HP1b binding inh: 61%; BAZ2B inh: 10%; GLS inhibitor: 6%

What do the screens show for `Cc1cccc(C)c1-n1c(C)cc(/C=N/NC(=O)CSc2ncccn2)c1C`?
JMJD2A Tudor inh: 50µM*; L3MBTL1 block: -2%; G9a inh: 17%[59 µM]; HP1b binding inh: inconclusive; BAZ2B inh: 45µM*; GLS inhibitor: 6%

What do the screens show for `CC(=O)NC(c1ccccc1)c1c(O)ccc2ccccc12` (stereo not given)?
JMJD2A Tudor inh: -12%; L3MBTL1 block: -11%; G9a inh: 18µM*; HP1b binding inh: 18%; BAZ2B inh: 32µM*; GLS inhibitor: 0%

What do the screens show for `O=C(NCc1ccccc1Cl)c1ccc2c(c1)N(Cc1ccccc1)C(=O)c1ccccc1S2`?
JMJD2A Tudor inh: -16%; G9a inh: 2%[59 µM]; HP1b binding inh: 58%; BAZ2B inh: 22%; GLS inhibitor: -5%

How did COc1cc(OC)cc(C(=O)N2CCN(C3CCCCC3)CC2)c1 do in these assays?
JMJD2A Tudor inh: 22µM*; L3MBTL1 block: -4%; HP1b binding inh: inconclusive; BAZ2B inh: inconclusive; GLS inhibitor: 2%

What do the screens show for `COc1ccccc1CNC(=O)C/C(C)=N/NC(=O)COc1ccc(C)cc1Br`?
JMJD2A Tudor inh: 1%; L3MBTL1 block: -7%; G9a inh: 27%; HP1b binding inh: 27%; BAZ2B inh: 0%; GLS inhibitor: 14%

How did C=CCn1c(O)c(C2=c3ccccc3=NC2=O)sc1=Nc1ccc(O)cc1 do in these assays?
JMJD2A Tudor inh: 22µM*; G9a inh: -28%[12.7 µM]; HP1b binding inh: inconclusive; BAZ2B inh: 22µM*; GLS inhibitor: 4%

How did O=C(O)c1cc(N(Cc2ccccc2O)Cc2cc(O)ccc2O)ccc1O do in these assays?
G9a inh: 2.2µM*

Results for COc1ccc(OC)c([N+](=O)[O-])c1C(N)=O ?
JMJD2A Tudor inh: 50µM*; L3MBTL1 block: inconclusive; G9a inh: 32µM*; HP1b binding inh: inconclusive; BAZ2B inh: 50µM*; GLS inhibitor: 120%

Results for O=C(Nc1ccc(N2CCC(N3CCCCC3)CC2)c(C(=O)O)c1)c1ccccc1 ?
JMJD2A Tudor inh: -31%; G9a inh: -11%[59 µM]; HP1b binding inh: -8%; BAZ2B inh: inconclusive; GLS inhibitor: 2%

What do the screens show for `CCN=c1scc(-c2ccco2)n1/N=C/c1ccc(O)cc1`?
JMJD2A Tudor inh: 56µM*; G9a inh: 35µM*; HP1b binding inh: inconclusive; BAZ2B inh: 50µM*; GLS inhibitor: 11%
